# Experimental data as given in PubChem BioAssay AID686978 (National Center for Advancing Translational Sciences (NCATS), 2013).
# Values joined by “and” are separate entries in the source; they are usually repeats but may differ in a detail not shown here. Equal values may be shown once. Screen size: about 420,000 compounds; about 64,000 (15%) were called active. About 27% were inconclusive and are not listed. The call rests on the fitted dose curve; in most records, active means well fitted inhibition curve with a large enough effect; inconclusive means small, poorly fitted or top-dose-only effect; inactive means flat fitted curve, though single readings scatter. Only a sample is shown.
# Assay: qHTS for Inhibitors of human tyrosyl-DNA phosphodiesterase 1 (TDP1): qHTS in cells in absence of CPT; further: nearly all actives have a fitted effect of over 55% in size
# Conditions: DT40 Tdp1-/- hTDP1 cells, no CPT, ATP luminescence, 48 h; activity change, negative = growth inhibition: at 46.2 µM (top of the series)
# Procedure, shortened: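 Compound effects on proliferation are scored in DT40 Tdp1-/-;hTDP1 cells in the absence of CPT. ATP levels (CellTiter-Glo luminescence) are recorded after a ≥48 hr, 37 °C incubation.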
# On the % scale 0 is the no-effect control and ±100 the full control effect; potency means the concentration at half of the fitted maximal effect.
SMILES,Potency,"activity change, negative = growth inhibition"
COc1ccc(-n2c(C)cc(C(=O)CSc3nnc(-c4cccs4)o3)c2C)cc1,16.4 µM (active),–
CN(C)NC(=O)C(NC(=O)c1ccc(N)cc1)C12CC3CC(CC(C3)C1)C2 (stereo not given),–,1.51% (inactive)
O=C(NC1CCCC1)C(c1ccco1)N(C(=O)c1csnn1)c1ccccc1 (stereo not given),–,-9.4% (inactive)
O=C(COc1ccccc1)Nc1cc2c3c(c1)CC(=O)N3CCC2,–,-10.3% (inactive)
COC(=O)c1oc2ccc(Br)cc2c1NC(C)=O,–,-24.5% (inactive)
O=C(C[n+]1ccccc1)N/N=C/c1ccc(O)cc1,–,-28.4% (inactive)
CCc1ccccc1N(CC(=O)NCCSCc1ccco1)S(C)(=O)=O,–,-5.54% (inactive)
COc1ccc(Cl)cc1S(=O)(=O)Nc1cccc(C(=O)O)c1,–,-5.98% (inactive)
Cc1nc(N)sc1N=Nc1c(C)n(C)n(-c2ccccc2)c1=O,–,-17.5% (inactive)
CCOC(=O)c1cccc(NC(=O)CN2C(=O)C3CC=CCC3C2=O)c1 (stereo not given),–,-23.4% (inactive)
COc1ccc(C(=O)NC(=S)Nc2ccc(Cl)cn2)cc1OC,–,-0.228% (inactive)
CCOC(=O)c1nc(Nc2ccc(C(=O)OC)cc2)c2ccccc2n1,8.2 µM (active) and 20.6 µM (active),–
CC1(C(=O)NS(=O)(=O)c2cccc(F)c2)CCN1C(=O)Cc1ccc(Cl)cc1Cl (stereo not given),–,-9.03% (inactive)
CCCCc1c(-c2ccc(Br)cc2)ncn1CCc1ccccc1OC,1.3 µM (active),–
Nc1ccccc1-c1nc2ccncc2[nH]1,–,5.85% (inactive)
CCCc1c(C(=O)N/N=C(\C)CCc2ccc(OC)cc2)nnn1-c1nonc1N,–,15.5% (inactive)
Cc1cc(Cl)c(S(=O)(=O)Nc2ccc3c(c2)OCCO3)cc1OCC(N)=O,–,-29.7% (inactive)
CCC(=O)NC(=S)Nc1ccc(NC(=O)c2ccco2)c(Cl)c1,–,-4.57% (inactive)
CS(=O)(=O)N1CCC(C(=O)N2CCN(c3ccccc3)CC2)CC1,–,-8.27% (inactive)
COc1ccc(NC(=S)NCCNC(C)=O)cc1,–,-9.69% (inactive)
CC(C)CCNC(=O)c1cccnc1Sc1ccccc1,–,-12.3% (inactive)
Cc1cc(C)nc(SCc2nnc(SCC(=O)Nc3ncc(C)s3)n2Cc2ccco2)n1,–,-21.5% (inactive)
COCCn1c(SCC(=O)Nc2cc(OC)ccc2OC)nc2c(c1=O)SC(C)C2 (stereo not given),13 µM (active),–
CS(=O)(=O)Nc1ccccc1N=C(c1ccccc1)c1ccccc1,–,-23.1% (inactive)
O=C(CSc1ncn[nH]1)Nc1nc2c(F)c(F)c(F)cc2s1,–,-26.3% (inactive)
Cc1cc(NS(=O)(=O)c2ccc(NC(=O)c3cccnc3)cc2)nc(C)n1,–,-9.45% (inactive)
COC(=O)[C@@]1(Cc2ccc(F)cc2)[C@H]2c3cc(C(=O)N4CCCC4)n(Cc4ccc(OC(F)(F)F)cc4)c3C[C@H]2CN1C(=O)c1ccccc1,18.4 µM (active),–

SMILES,Potency,"activity change, negative = growth inhibition"
O=C(C1Cc2ccccc2CN1C(=O)c1ccco1)N1CCN(c2ccccc2)CC1 (stereo not given),–,-5.87% (inactive)
O=C(C1CCCO1)N1CCN(C(=S)Nc2cccc(Cl)c2)CC1 (stereo not given),–,-22.5% (inactive)
CCCCNS(=O)(=O)CCNCc1ccccc1OC,–,-5.2% (inactive)
CC(NC(=O)Nc1cccc([N+](=O)[O-])c1)c1ccc2c(c1)OCO2 (stereo not given),–,-18.9% (inactive)
C=CCSc1nnc(NC(=O)c2ccc(NC(C)=O)cc2)s1,–,0.0104% (inactive)
CCOC(=O)CSc1nc2c(sc(=S)n2CCc2ccccc2)c(=O)n1Cc1ccco1,16.4 µM (active),–
CC(=O)c1sc(N/N=C\c2ccc(C)cc2)nc1C,–,-6.34% (inactive)
COc1ccc(Cl)cc1NC(=O)COc1ccc2c(c1)OCO2,–,-1.31% (inactive)
COc1cccc(-c2nc(Nc3ccncc3)c3ccccc3n2)c1,10.3 µM (active),–
N/C(=N\OC(=O)/C=C/c1ccccc1)c1ccc(Br)cc1,–,-11.8% (inactive)
O=S(=O)(NCCc1ccccc1)c1ccccc1,–,-22.6% (inactive)
Cc1ccc(C)c(N2CCN(C(=O)Cn3nc(C)c4sc5ccccc5c4c3=O)CC2)c1,23.1 µM (active),–
CC(=O)c1c(C)oc2ccc(NS(=O)(=O)c3ccc(C(=O)O)cc3)cc12,–,-15.3% (inactive)
O=[N+]([O-])c1cccc(C=NN=Cc2ccccc2O)c1,–,-0.122% (inactive)
COc1ccccc1N1CCN(C(=O)c2ccc(S(=O)(=O)N3CCCCC3)cc2)CC1,25.9 µM (active),–
O=C(N/N=C/c1ccc(O)cc1)/C(=C/c1ccc([N+](=O)[O-])cc1)NC(=O)c1ccccc1,–,-11.1% (inactive)
COc1cc2cc(C(=O)N/N=C/c3cccc(OC)c3OC)[nH]c2cc1OC,13 µM (active),–
COc1ccc2oc(=O)c(C(=O)N3CCN(c4ccccc4F)CC3)cc2c1,–,-20% (inactive)
CCCc1nnc(SCC(=O)N2C(C)CCCC2C)n1CC (stereo not given),–,-0.484% (inactive)
Brc1ccc(CSc2ccc(-c3ccco3)nn2)cc1,–,5.7% (inactive)
COC(=O)c1cccc(N(CC(=O)NCC2CCCO2)C(=O)CCC(=O)Nc2cc(C)on2)c1 (stereo not given),–,-22.2% (inactive)
CCCc1cc(=O)[nH]c(SCC(=O)c2c(N)n(CC(C)C)c(=O)n(C)c2=O)n1,–,-20.6% (inactive)
O=C(CC1N=C2c3ccccc3N=C(SCc3cccc(Cl)c3)N2C1=O)NCc1ccc2c(c1)OCO2 (stereo not given),20.6 µM (active),–
O=Cc1c(Cl)cccc1Cl,–,-0.244% (inactive)
O=C(NCC1(N2CCCCC2)CCCCC1)c1ccc(NS(=O)(=O)c2ccc(F)cc2)cc1,–,-12.2% (inactive)
CCN(C[C@H]1N[C@@](CC)(C(=O)OC)[C@H]2C(=O)N(C)C(=O)[C@@H]12)C(=O)Nc1ccc(F)cc1,–,-6.24% (inactive)
CCOc1ccc(OCC)c(NS(=O)(=O)c2ccc3[nH]c(=O)ccc3c2)c1,–,1.43% (inactive)

SMILES,Potency,"activity change, negative = growth inhibition"
CC(=O)Cc1nsc(NC(=O)c2ccc(Cl)cc2Cl)n1,–,-8% (inactive)
CCOC(=O)CNC(=O)/C(=C\c1ccc(F)cc1)NC(=O)c1ccccc1,–,-0.762% (inactive)
COc1cccc(-c2coc3cc4oc(=O)c(CC(=O)O)c(C)c4cc23)c1,–,-9.2% (inactive)
Cc1cc2c(cc1C)[n+](C)cn2CC(O)COCC1CC=CCC1 (stereo not given),1.84 µM (active),–
COc1cccc(CN(C)CC(O)COC(c2ccccc2)c2ccccc2C)c1 (stereo not given),16.4 µM (active),–
CCCNC(=O)NCc1ccc(N2CCCC2=O)cc1,–,-1.13% (inactive)
O=C(c1ccccc1)N1CCN(C(=O)N2CCCCC2)CC1,–,0.232% (inactive)
CC(OC(=O)/C=C/c1ccccc1)C(=O)NC1CCCCC1C (stereo not given),–,6.75% (inactive)
COc1ccc(S(=O)(=O)N2CCN(C(=O)NC3CCCCC3)CC2)cc1,–,-16.4% (inactive)
Cc1n[nH]c(=O)c2c(NC(=O)CSc3cc(Cl)ccc3Cl)oc(C)c12,–,7.52% (inactive)
Cc1cc(C)c(S(=O)(=O)N(C)CC(=O)NCC2CCCO2)c(C)c1 (stereo not given),–,-13.3% (inactive)
Cc1cc(C)n(-c2nc(O)cc(=O)[nH]2)n1,–,8.33% (inactive)
COc1ccc(CCNC(=O)COc2cc(C)cc3oc(=O)c(C)c(C)c23)cc1OC,–,-14.7% (inactive)
Cc1ccc(C(=O)Nc2nc(N)n(-c3ccccc3)n2)cc1,–,-12.3% (inactive)
O=C(Cc1ccc([N+](=O)[O-])cc1)N/N=C/c1ccco1,–,11.1% (inactive)
CC1(OC(=O)C2CCCC2)C(=O)C=C2C=C(c3ccc(C#N)cc3)OC=C2C1=O (stereo not given),–,1.66% (inactive)
N#Cc1ccc(C(=O)OCC(=O)NC(=O)NC2CCCCC2)cc1,–,0.0108% (inactive)
Cc1c(NC(=O)/C=C/C(=O)O)cccc1[N+](=O)[O-],–,5.13% (inactive)
COC(=O)Cc1ccc(OCC(=O)Nc2ccc(OC(F)(F)F)cc2)cc1,–,0.899% (inactive)
O=C(COC(=O)C12CC3CC(CC(C3)C1)C2)NCc1ccco1,–,-3.59% (inactive)
COc1ccc(C2=NOC3(CC(=O)N(c4ccc(C)cc4)C3=O)C2)cc1 (stereo not given),–,-19.9% (inactive)
CCN(CC)c1ccc(/C=N/NC(=O)c2cnccn2)c(O)c1,4.11 µM (active),–
COC(=O)[C@@]12C[C@@H](CC(=O)NCCCCc3ccccc3)C(=O)N(CCc3ccc(OC)c(OC)c3)C1=CCC(C)(C)C2,20.6 µM (active),–
CCCC(=O)Nc1ccc2c(c1)nc(CCNC(=O)c1ccco1)n2C,–,-9.29% (inactive)
CCOC(=O)C1CCN(C(=O)C2CCN(S(=O)(=O)c3c(C)noc3C)CC2)CC1,–,-14% (inactive)
CCCCNC(=O)N(O)C1N(/N=C/c2ccc(N(C)C)cc2)C(=S)SC1(C)C (stereo not given),–,-11% (inactive)
Cn1c(SCC(=O)c2cccs2)nnc1-c1ccco1,–,0.382% (inactive)

SMILES,Potency,"activity change, negative = growth inhibition"
NC(=O)COc1ccc(NC(=O)c2ccccc2-c2ccccc2)cc1,–,6.23% (inactive)
CN(C)C(=O)c1ccc2c(c1)C1C3CCC(C3)C1C(c1ccccc1)N2 (stereo not given),18.4 µM (active),–
Cc1nc2nc(SCC(=O)c3ccccc3)[nH]c2cc1Br,–,-19.9% (inactive)
Cc1ccc(/C=N/NC(=O)c2sccc2OCc2ccc(F)cc2)cc1,18.4 µM (active),–
CCCN1CCN(CCCNC(=O)c2ccc3nc(Cc4ccccc4)oc3c2)CC1,–,-27.3% (inactive)
CC(Oc1ccccc1)C(=O)N[C@@H]1C(=O)N2[C@@H]1SC(C)(C)[C@@H]2C(=O)O (stereo not given in full),–,-3.68% [at 21.1 µM] (inactive)
CC(C)C(=O)OCC(=O)Nc1ccc2c(c1)CCC2,–,1.2% (inactive)
Cc1ccc(NC(=O)NC(=O)N(C2CCCCC2)S(=O)(=O)c2ccccc2)cc1,–,-29.9% (inactive)
Fc1ccc(-c2csc(-c3ccc(C4SCCS4)cc3)n2)cc1F,–,-28.9% (inactive)
S=C(Cc1ccc(Cl)cc1)N1CCOCC1,–,-3.23% (inactive)
O=C1CCCC2=C1C(c1cccs1)n1nc(SCc3ccccc3)nc1N2 (stereo not given),14.6 µM (active),–
CCCc1nc(SCC(=O)N2CCCC2)c2c(=O)n(C)c(=O)n(C)c2n1,–,-0.452% (inactive)
O=C1CN(C(=O)COC(=O)/C=C/c2ccc(F)cc2)c2ccccc2N1,–,-5.94% (inactive)
CC(=O)Nc1nc2c(s1)C(=O)NCC(C)(C)C2,–,5.92% (inactive)
COC(=O)Cn1cc(/C=C/[N+](=O)[O-])c2ccccc21,14.6 µM (active),–
Cc1cc(=O)c2ccc(NC(=O)c3ccccc3)cc2[nH]1,–,10.8% (inactive)
C=CCOc1cccc(CNCc2cccnc2)c1,–,-2.47% (inactive)
CC(Oc1ccc2c(-c3ccccc3)cc(=O)oc2c1)C(=O)NC(Cc1c[nH]c2ccccc12)C(=O)O (stereo not given),–,11.4% (inactive)
CC(=O)Nc1ccc(NC(=O)COC(=O)C2CCC(C(C)(C)C)CC2)cc1 (stereo not given),–,-10.4% (inactive)
COc1ccc(OC)c(CCNC(=O)CCCn2c(=O)c3cccn3c3cccnc32)c1,20.6 µM (active),–
COCCN1CCN(C(=O)c2sc3ncnc(NCC4CCCO4)c3c2C)CC1 (stereo not given),–,-15.6% (inactive)
C/C=C(\C)C(=O)OC1C(OC(=O)C2(C)OC2C)c2cc3ccc(=O)oc3cc2OC1(C)C (stereo not given),–,-10.9% [at 9.04 µM] (inactive)
CCOCCCNC(=O)C(=O)NCCCOCC,–,-0.2% (inactive)
O=C(N/N=C/c1ccc(O)c(O)c1)C1c2ccccc2Oc2ccccc21,25.9 µM (active),–
